{"source": "PubChem BioAssay AID1778", "about": "(Sanford-Burnham Center for Chemical Genomics, 2009)", "note": "Among all 290,000 compounds or so, about 260 (0.09%) were called active. The sample as a whole holds a higher share of actives than the screen did. Measured potencies and affinities stand elsewhere. Values without a mark were called inactive. No stated cut-off is given here; in the data, active means inhibition above about 50%; inactive means the rest.", "data": [{"biological_target": "Kappa-type opioid receptor (Homo sapiens) (UniProt P41145)", "sequence (P41145 whole entry, looked up)": "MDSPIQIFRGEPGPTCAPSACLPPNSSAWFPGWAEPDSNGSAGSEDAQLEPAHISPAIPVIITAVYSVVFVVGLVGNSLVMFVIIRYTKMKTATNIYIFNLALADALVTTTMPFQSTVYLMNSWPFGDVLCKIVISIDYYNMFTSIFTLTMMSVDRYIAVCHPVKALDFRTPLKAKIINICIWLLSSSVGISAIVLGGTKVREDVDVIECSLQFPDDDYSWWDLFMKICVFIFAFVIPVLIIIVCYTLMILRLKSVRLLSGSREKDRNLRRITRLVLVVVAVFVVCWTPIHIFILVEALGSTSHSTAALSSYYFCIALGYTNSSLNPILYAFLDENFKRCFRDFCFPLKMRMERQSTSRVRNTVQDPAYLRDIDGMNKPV", "experiment": "kappa opioid receptor blockers – cell-based, luminescence, uHTS (AID 1778)", "conditions": "KOR beta-arrestin recruitment, antagonist mode, hits give high values; at 10 µM unless noted", "values": [{"smiles": "CCNC(=S)N=Nc1c(O)n(Cc2ccc(Cl)cc2)c2ccccc12", "inhibition": "-4.3%"}, {"smiles": "COc1ccc(C(=O)N/C(=C/c2ccco2)C(=O)N2CCCCCC2)cc1", "inhibition": "-0.8%"}, {"smiles": "NC(=S)c1ncc(C(F)(F)F)cc1Cl", "inhibition": "-11.8%"}, {"smiles": "N=C1SC(c2ccccc2)C(=O)N1c1ncc(Cc2ccccc2Cl)s1", "note": "(configuration not stated)", "inhibition": "26.7%"}, {"smiles": "O=C(Nc1nnc(C2=COCCO2)o1)c1ccc(Cc2ccccc2)cc1", "inhibition": "-22.6% [at 20 µM]"}, {"smiles": "O=C(O)c1ccccc1NS(=O)(=O)c1cccc2cccnc12", "inhibition": "1.8%"}, {"smiles": "O=C(O)CC1(CC(=O)Nc2ccc(C(F)(F)F)cc2)CCCC1", "inhibition": "-5.5%"}, {"smiles": "CNc1ccc(OC(F)F)cc1C(=O)c1ccccc1", "inhibition": "17.2%"}, {"smiles": "O=C(CSc1nnc(NC(=O)c2ccc(F)cc2)s1)NCc1ccco1", "inhibition": "22.3%"}, {"smiles": "Cc1ccc(-c2ccc(C(=O)O)c(C)n2)cc1", "inhibition": "21%"}, {"smiles": "Cc1cc(C)nc(-n2nc(C)cc2Nc2ccccc2)n1", "inhibition": "-25%"}, {"smiles": "COc1ccc(N2CCN(C(=O)c3cc4c(=O)n(Cc5ccccc5)ccc4nc3C)CC2)cc1", "inhibition": "-13.1%"}, {"smiles": "CCCOc1cccc(-c2cc(C(=O)N/N=C/c3cccnc3)c3ccccc3n2)c1", "inhibition": "-14%"}, {"smiles": "COc1ccc([N+](=O)[O-])cc1NC(=O)Cc1c(Cl)cccc1Cl", "inhibition": "15.2%"}, {"smiles": "CCN1CCN(C(=S)c2ccc(Cl)cc2)CC1", "inhibition": "12.5%"}, {"smiles": "CCC1CCCCN1C(=O)CSc1nc(N)cc(N)n1", "note": "(configuration not stated)", "inhibition": "0.8% [at 20 µM]"}, {"smiles": "O=C1CN(C(=O)COC(=O)CCNS(=O)(=O)c2ccc(Cl)cc2)c2ccccc2N1", "inhibition": "-18.1%"}, {"smiles": "O=C(NCc1ccccn1)C(=O)NN=C1CCCCCCCCCCC1", "inhibition": "-9.2% [at 20 µM]"}, {"smiles": "CCOC(=O)C(CSCC(=O)c1ccc(Br)cc1)NC(=O)OC(C)(C)C", "note": "(configuration not stated)", "inhibition": "3.7%"}, {"smiles": "CCOc1ccc2nc(NC(=O)c3cnc(C)cn3)sc2c1", "inhibition": "54.4%"}, {"smiles": "Cc1cnc(C)c(N2CCN(Cc3nc(-c4ccccc4)no3)CC2)n1", "inhibition": "-15.2%"}, {"smiles": "Cc1ccccc1Cn1c(=O)n(-c2ccccc2)c(=O)c2ccc(C(=O)NCc3ccco3)cc21", "inhibition": "20.6%"}, {"smiles": "CCc1cc2c(=O)[nH]c(-c3ccccn3)nc2s1", "inhibition": "104% (active)"}, {"smiles": "COc1cccc(C(=O)Nc2nnc(-c3cccs3)o2)c1", "inhibition": "-17.8%"}, {"smiles": "COc1ccc(NC(=O)CCCN2C(=O)C(c3ccccc3)Oc3cccnc32)cc1OC", "note": "(configuration not stated)", "inhibition": "7%"}, {"smiles": "C/C(=N/NC(=O)c1cc2ccccc2cc1O)c1ccco1", "inhibition": "17%"}, {"smiles": "C/C(=N\\NC(=O)C1COc2ccccc2O1)c1ccc(C)o1", "note": "(configuration not stated)", "inhibition": "13.3%"}, {"smiles": "O=Cc1s/c(=N\\S(=O)(=O)c2ccccc2)n(CCCCl)c1Cl", "inhibition": "-16.2%"}, {"smiles": "COc1ccc(CCN2C(=O)C(Oc3ccccc3)C2c2ccc3c(c2)OCO3)cc1", "note": "(configuration not stated)", "inhibition": "-53.4%"}, {"smiles": "O=C(Nc1ccccc1)c1ccc(Nc2c([N+](=O)[O-])cc([N+](=O)[O-])c3ccccc23)cc1", "inhibition": "20.1%"}, {"smiles": "COc1cc(/C=C2\\SC(=S)N(NC(=O)c3ccncc3)C2=O)ccc1O", "inhibition": "49.4%"}, {"smiles": "CCOc1ccc(N=Nc2ccc(O)c3ncccc23)cc1", "inhibition": "32%"}, {"smiles": "COCC1CCN(C(=O)c2cc(COc3ccc(-n4cncn4)cc3)on2)C1", "note": "(configuration not stated)", "inhibition": "-15.5%"}, {"smiles": "O=C(O)c1ccc(Nc2cc(Cl)c3nonc3c2[N+](=O)[O-])cc1", "inhibition": "27.4%"}, {"smiles": "COc1ccc(CNC2CCCc3ccccc32)cc1OC", "note": "(configuration not stated)", "inhibition": "-0.9%"}, {"smiles": "CCOc1ccc2nc(N3C(=O)/C(=C/c4ccccc4)NC3=S)sc2c1", "inhibition": "13.6%"}, {"smiles": "O=C(NCc1ccco1)C(c1cccs1)N(Cc1ccccc1)C(=O)Cn1nnc2ccccc21", "note": "(configuration not stated)", "inhibition": "9.5%"}, {"smiles": "S=c1sc2c(N3CCN(Cc4ccccc4)CC3)ncnc2n1-c1ccccc1", "inhibition": "-18%"}, {"smiles": "Cc1nc(NC(=O)CSC2=NCCS2)sc1C(=O)N(C)C", "inhibition": "-22.6%"}, {"smiles": "CCCNS(=O)(=O)c1ccc(OCC(=O)N2CCCC2)cc1", "inhibition": "-18.5% [at 20 µM]"}, {"smiles": "O=C1CCCC(=NCc2ccco2)C1", "inhibition": "-29.5%"}, {"smiles": "CCN(CC)CCCN=Cc1c(-c2ccccc2)[nH]n(-c2nc3ccccc3s2)c1=O", "inhibition": "2.1%"}, {"smiles": "Cc1ccc(SCC(=O)N2CCc3ccccc32)cc1", "inhibition": "-4.7%"}, {"smiles": "CCN(CC)C(=O)Sc1cccc2cccnc12", "inhibition": "19.2%"}, {"smiles": "CCOC(=O)c1cnn(-c2nc(SC)nc3sc4c(c23)CCCC4)c1N", "inhibition": "5.6%"}, {"smiles": "CCOC(=O)C1CCN(S(=O)(=O)c2cc(C(=O)N3CCCCC3)ccc2OC)CC1", "inhibition": "2.3%"}, {"smiles": "CN(C(=O)c1ccc(S(=O)(=O)c2cccc(Cl)c2)c([N+](=O)[O-])c1)C1CCCCC1", "inhibition": "-8.7%"}, {"smiles": "CCOC(=O)C1=C(CSc2nc(-c3ccncc3)ccc2C#N)OC(N)=C(C#N)C1c1ccc(OC)cc1", "note": "(configuration not stated)", "inhibition": "-4.9%"}, {"smiles": "COC(=O)c1cn(NC(=O)/C=C/c2cc(OC)ccc2OC)c(=O)c2ccccc12", "inhibition": "-8.8%"}, {"smiles": "CCOc1ccc(NC(=O)N2CC=C(n3c(=O)[nH]c4ccccc43)CC2)cc1", "inhibition": "35.6%"}, {"smiles": "COc1cccc(Cn2c(=O)c3[nH]cnc3n(-c3ccccc3C)c2=O)c1", "inhibition": "7.3%"}, {"smiles": "C/C(=N\\Nc1ccc(Cl)cc1)c1ccccn1", "inhibition": "1.2%"}, {"smiles": "O=C(Nc1nc2ccc(F)cc2s1)c1cccs1", "inhibition": "-4.2%"}, {"smiles": "O=C(Nc1cccnc1)c1ccccc1Cl", "inhibition": "21.5% [at 20 µM]"}, {"smiles": "O=C(NCCc1ccccc1)C1CC(=O)N(C2CCCC2)C1", "note": "(configuration not stated)", "inhibition": "-27.2%"}, {"smiles": "CC(C)(C)c1ccc(-n2nc(C(N)=O)c(O)cc2=O)cc1", "inhibition": "-2%"}, {"smiles": "CCOC(=O)C(C(=O)OCC)c1cc(Br)c2noc3c2c1C(=O)c1ccccc1-3", "inhibition": "68.5% (active)"}, {"smiles": "Oc1[nH]c2ccccc2c1N=NC(=S)NCC1CCCO1", "note": "(configuration not stated)", "inhibition": "-22%"}, {"smiles": "COc1ccc(Cn2c(=O)c3[nH]cnc3n(-c3ccccc3C)c2=O)cc1", "inhibition": "-13.7%"}, {"smiles": "Oc1ccccc1N=Nc1nc(-c2ccccc2)c(-c2ccccc2)[nH]1", "inhibition": "33.6%"}, {"smiles": "O=C(Nc1cccc(F)c1)N1CC=C(n2c(=O)[nH]c3ccccc32)CC1", "inhibition": "46.2%"}, {"smiles": "COc1cc(NC(=O)CN2C(=O)CN(C)C2=O)c(C)cc1[N+](=O)[O-]", "inhibition": "-7.1%"}, {"smiles": "Cc1ccc(N=Nc2ccc(O)c3ncccc23)cc1C", "inhibition": "60.3% (active)"}, {"smiles": "CCN=c1scc(-c2ccc3c(c2)NC(=O)CO3)n1N=C1CCCC1", "inhibition": "15.3%"}, {"smiles": "COc1ccc(/C=C/c2ccc3cccc(O)c3n2)cc1Br", "inhibition": "-9.3%"}, {"smiles": "O=[N+]([O-])c1cc(Cl)c2cccnc2c1O", "inhibition": "1.5% [at 20 µM]"}, {"smiles": "C/C(=N\\NC(=O)c1c[nH]c2ccccc12)c1ccccn1", "inhibition": "21.4%"}, {"smiles": "CC(=O)Nc1ccc(S(=O)(=O)Nc2cccc3cccnc23)cc1", "inhibition": "-32.6%"}, {"smiles": "CCN(c1ccccc1)S(=O)(=O)c1ccc(NC(=O)c2nc(S(C)(=O)=O)ncc2Cl)cc1", "inhibition": "38.4%"}, {"smiles": "C/C(=N/NC(=O)c1ccccn1)c1ccc(O)cc1", "inhibition": "12.9%"}, {"smiles": "Oc1ccc(N=Nc2ccccc2C(F)(F)F)c2cccnc12", "inhibition": "29.5%"}, {"smiles": "COc1ccc(C(=O)N/N=C(\\C)c2ccccn2)cc1OC", "inhibition": "95% (active)"}, {"smiles": "CC(C)C(=O)OCC(=O)NCc1ccccc1Cl", "inhibition": "-7.3%"}, {"smiles": "COc1cc(NC(=O)CN2CCCCC2)c(C)cc1[N+](=O)[O-]", "inhibition": "13%"}, {"smiles": "O=C1c2cccc3cccc(c23)C(=O)N1/N=C/c1ccc(O)cc1O", "inhibition": "-17.5%"}, {"smiles": "C/C(=N\\S(=O)(=O)c1ccc(C)cc1)NC(=S)Nc1ccc(C)cc1", "inhibition": "-12%"}, {"smiles": "COc1cccc2sc(Nc3nc(-c4cc5ccccc5oc4=O)cs3)nc12", "inhibition": "-2.1%"}, {"smiles": "COc1ccccc1NC(=O)c1ccc(CSc2ncccn2)cc1", "inhibition": "7.4%"}, {"smiles": "O=C(OCC(=O)c1ccc(Cl)s1)c1ccccn1", "inhibition": "34%"}, {"smiles": "Cc1nc(-c2noc(-c3ccc(Cl)cc3)n2)c(C(F)(F)F)o1", "inhibition": "31.9%"}, {"smiles": "C/C(=N\\NC(=O)c1ccccc1)c1cccc(Br)c1", "inhibition": "21.6%"}, {"smiles": "O=C1/C(=C/c2ccco2)SC(=S)N1c1cccnc1", "inhibition": "-2.4%"}, {"smiles": "COc1ccc(-c2nn(CCC(=O)O)cc2/C=C/C(=O)O)cc1[N+](=O)[O-]", "inhibition": "2.1%"}, {"smiles": "O=C(NCc1ccco1)c1cccc(C(F)(F)F)c1", "inhibition": "-35.4% [at 20 µM]"}, {"smiles": "O=C1C(Cl)=C(Nc2ccccc2)C(=O)c2ccccc21", "inhibition": "15.5%"}, {"smiles": "O=C(N/N=C/c1cc2cc3c(cc2nc1Cl)OCO3)c1ccncc1", "inhibition": "-14.5%"}, {"smiles": "O=C(C1=C[C@H](c2ccccc2)C[C@H](OCc2ccc(CO)cc2)O1)N1CCN(Cc2ccc3c(c2)OCO3)CC1", "inhibition": "-13%"}, {"smiles": "CCCN(CCC)S(=O)(=O)c1ccc(C(=O)Nc2nnc(-c3cc(OC)cc(OC)c3)o2)cc1", "inhibition": "-91.7%"}, {"smiles": "CN(C)CC(CCC(CN(C)C)C(=O)c1ccccc1)C(=O)c1ccccc1", "note": "(configuration not stated)", "inhibition": "83.9% (active)"}, {"smiles": "O=C(Nc1nnc(-c2ccco2)o1)c1ccc2ccccc2c1", "inhibition": "89.7% (active)"}, {"smiles": "CC/C(C)=N/Oc1nc(C)cc(C)n1", "inhibition": "-35.7%"}, {"smiles": "Oc1c(C(c2ccccn2)N2CCCCC2)cc(Cl)c2cccnc12", "note": "(configuration not stated)", "inhibition": "-6.4%"}, {"smiles": "CCOC(=O)C1CCN(C(=O)c2ccccc2CCc2ccccc2)CC1", "inhibition": "12.9%"}, {"smiles": "CCCCn1c(-c2cccs2)nc2oc3ccccc3c(=O)c2c1=O", "inhibition": "17.8%"}, {"smiles": "Cc1onc(-c2ccccc2)c1C(=O)N=C(N)c1ccc(C(F)(F)F)cc1", "inhibition": "19.1%"}, {"smiles": "O=C(Sc1cccc2cccnc12)c1ccc(F)cc1", "inhibition": "73.6% (active)"}, {"smiles": "CN(C)c1nc(=NCc2ccco2)ss1", "inhibition": "83.2% (active)"}]}]}
